The entries come from a sample that favours hits as a whole.
BoNT-A LC inh2: BoNT/A light chain protease inhibitors, primary screen, biochemical, flow cytometry, MLPCN library; multiplex microsphere protease substrate cleavage; AID 588499, 2011; inhibition, % at 10 µM; 360,000 tested, 0.17% active; Botulinum neurotoxin type A light chain protease (Clostridium botulinum A str. ATCC 3502); also: plate controls were buffer without enzyme for full effect and enzyme alone for no effect
BoNT F protease: BoNT/F light chain protease inhibitors, primary screen, biochemical, flow cytometry, MLPCN library. Botulinum neurotoxin type F light chain protease (Clostridium botulinum). Multiplex microsphere protease cleavage assay. inhibition, % at 10 µM. 360,000 tested, 0.22% active. AID 588497, 2011; in the data active = inhibition above about 35%, passing the limit was not always enough; inconclusive = no clear call, values can overlap the other calls; also: plate controls were buffer without enzyme for full effect and enzyme alone for no effect
TcdB GH inh: TcdB glycohydrolase inhibitors, primary screen, biochemical, single point, plate reader. Toxin B (Clostridioides difficile), P18177. inhibition, % at 9.99 µM. TcdB glycohydrolase enzymatic assay. 350,000 tested, 0.24% active; in the data active = inhibition above about 10%
Bead autofluor: compound fluorescence in toxin protease inhibitor counterscreen; compound autofluorescence counterscreen, microsphere flow cytometry; active compounds read high; 360,000 tested, 3.1% active; fluorescence intensity (concentration not given with the values); in the data active = fluorescence intensity above about 16000; inconclusive = no clear call, values can overlap the other calls
Anthrax LF prot: Bacillus anthracis LF protease inhibitors, primary screen, biochemical, multiplex microsphere, MLPCN library; AID 588501, 2011; multiplex microsphere protease cleavage assay; inhibition, % at 10 µM; 360,000 tested, 0.12% active; Lethal factor (Bacillus anthracis), P15917; also: plate controls were buffer without enzyme for full effect and enzyme alone for no effect
* marks the source's active call; other numbers are inactive results; u = inconclusive; x = no result shown. Rule as the data show it, unless noted: active = inhibition above about 30%; inconclusive = no clear call, values can overlap the other calls; inactive = below that.

SMILES	BoNT-A LC inh2	BoNT F protease	TcdB GH inh	Bead autofluor	Anthrax LF prot
CC(C)(C)CC(=O)NC(=S)Nc1ccccc1C(F)(F)F	-2.6	-3.2	x	24827*	-0.8
COCC(=O)Nc1ccc2c(c1)C(=O)N(C)[C@H]1CC[C@@H](CC(=O)NCc3ccccc3)O[C@H]1CO2	x	x	-0.2	x	x
CCN(CC)c1ccc(/C=C/c2ccc3ccc(OC)cc3[n+]2CC)cc1	59.5*	-111.3	0.9	3250	-3.8
O=C(Nc1ccccc1)c1ccc(N2CCN(c3ccccn3)CC2)c(S(=O)(=O)N2CCOCC2)c1	-1.0	-1.1	x	16676*	-1.5
CCOc1ccc(C(=O)Nc2cccc(C(=O)O)c2C)cc1Cl	-0.9	-8.8	-2.5	2536	1.0
CCNC(=S)NNC(=O)c1cc(C2CC2)nc2ccccc12	-1.6	1.8	x	22689*	-0.5
CCOc1ccc2c(C)nc(NC3=NC(C)(C)C=C(C)N3)nc2c1	1.0	-12.5	10.6*	4692	-1.0
COC(=O)c1ccc(-n2nnnc2SC)cc1	-1.5	2.2	x	u	22.5
COc1ccc2c3c([nH]c2c1)[C@@H](CO)N(C(=O)c1cnccn1)CC31CCN(S(C)(=O)=O)CC1	x	x	-0.6	x	x
CCn1c(SCC(=O)N/N=C/c2ccc(OC)c(OC)c2)nc2ccccc21	1.1	-1.9	x	22575*	-0.3
COC(=O)Cc1cc(=O)[nH]c(/N=C(\N)Nc2ccc(C)cc2C)n1	0.2	4.7	x	3049	5.6
CC(Sc1nc2ccccc2s1)C(=O)Nc1nnc(C(C)C)s1 (stereo unspecified)	-0.8	-1.8	x	5258	1.2
COC(=O)c1cc(OC)c(OC)cc1NC(=O)Cn1nnc(-c2ccccc2Cl)n1	-1.6	-4.8	x	24177*	-2.4
O=C(C1CC1)N1CC(=O)N2[C@H](C1)[C@@H](c1ccc(-c3ccccc3F)cc1)[C@@H]2CO	x	x	1.0	x	x
O=C(O)c1ccc(CSc2nnc(-c3ccccc3)n2-c2ccccc2)cc1	-0.2	-4.3	-0.3	4182	-6.7
CCOC(=O)N1CCN(S(=O)(=O)c2ccc(C)c(C)c2)CC1	u	3.3	x	23015*	0.8
COc1ccc(-c2nc(-c3ccc(Br)cc3)no2)c(OC)c1	0.6	-1.5	x	19523*	5.7
CCCNC(=O)N(C)C[C@H]1Oc2cc(C#CC(C)(C)O)ccc2S(=O)(=O)N([C@H](C)CO)C[C@H]1C	x	x	1.6	x	x
Cn1c(C(=O)Nc2ccc3c(c2)OCCO3)cc2sccc21	-1.8	-7.1	4.9	16792*	-6.5
O=S(=O)(c1cccc2cccnc12)N1CCN(Cc2ccc(OCCO)cc2)CC1	x	x	0.8	x	x
CC1C(c2ccc3c(c2)OCO3)c2cc3c(cc2OC1N1CCOCC1)OCO3 (stereo unspecified)	-0.6	-14.2	10.6*	2691	-4.1
CN(c1cccc(F)c1)c1cc2c(c3c1ccn3C)C1CCC2C1 (stereo unspecified)	-0.9	-5.3	-2.8	4440	-15.9
CC(=NCCN1CCOCC1)c1c(O)n(C2CCCCC2)c(=O)[nH]c1=O	-3.6	-5.5	x	24874*	-3.0
CN1CCN(C(=O)C[C@@H]2CC[C@H]3[C@@H](COC[C@H](O)CN3C(=O)C3CC3)O2)CC1	x	x	1.5	x	x
CCCNC(=O)N1C[C@@H](O)COC[C@H]2O[C@H](CC(=O)N[C@@H]3CCN(Cc4ccccc4)C3)CC[C@@H]21	x	x	0.6	x	x
SMILES	BoNT-A LC inh2	BoNT F protease	TcdB GH inh	Bead autofluor	Anthrax LF prot
COC(=O)C1=C(C)C(c2cccs2)NC(=O)N1C (stereo unspecified)	u	-0.3	x	16502*	-3.4
Cc1ccc(-c2cc(C(=O)NCc3ccco3)no2)cc1	u	-15.4	1.4	8560	-7.9
COc1ccc(-n2nc(C(=O)NCC(=O)NCc3ccco3)c3ccccc3c2=O)cc1	-0.1	-3.6	x	5918	-1.7
Cc1ccc(NC(=O)CN2CCCCCC2)c(Br)c1	-2.9	-3.6	x	24257*	-2.1
COc1cccc(-c2nnc3n2N=C(C(C)(C)C)CS3)c1	-0.1	-1.6	x	23357*	1.5
CCCCCc1c(C)nc(NCc2ccccc2)[nH]c1=O	u	10.0	x	20180*	-13.6
COc1c(C)cc(Br)cc1C(=O)Nc1ccccc1C	-1.0	-3.2	1.9	4677	-1.6
Cc1cccc(C)c1NC(=O)c1cccn(Cc2ccc3c(c2)OC(F)(F)O3)c1=O	10.0	7.0	x	16867*	-13.0
COc1ccc(NC(=O)N(C)C[C@H]2OCCCC[C@@H](C)Oc3ccc(NS(C)(=O)=O)cc3C(=O)N([C@H](C)CO)C[C@H]2C)cc1	x	x	-2.1	x	x
COc1ccccc1N1CCN(C2=NS(=O)(=O)c3ccccc32)CC1	-0.5	1.0	x	6893	4.2
CO[C@H]1CN(C)C(=O)c2cc(NC(=O)C3CC3)ccc2OC[C@@H](C)N(Cc2ccc(F)cc2)C[C@H]1C	x	x	0.7	x	x
Cc1ccc(S(=O)(=O)Nc2ccc3ccccc3c2)cc1	-0.3	-6.3	-8.4	3935	-1.1
Clc1cccc(Cl)c1CSc1cc2c(nn1)-c1ccccc1CC2	2.1	3.7	x	22710*	1.0
O=C(N[C@H]1CC[C@H](CCNS(=O)(=O)c2ccc(Cl)cc2)O[C@H]1CO)c1cccnc1	x	x	1.1	x	x
CC(=O)Nc1ccc2c(c1)C(=O)N(C)[C@H]1CC[C@H](CC(=O)Nc3cn(C)nc3C)O[C@H]1CO2	x	x	0.0	x	x
Cc1onc(-c2ccccc2Cl)c1C(=O)N1CCN(c2ccccc2)CC1	u	2.4	1.5	22146*	-3.6
N#C/C(=C/c1ccc(Sc2nc3ccccc3[nH]2)o1)c1cccc(F)c1	-0.3	-1.8	x	23920*	-1.5
CCOC(=O)c1cc([N+](=O)[O-])sc1NC(=O)CC	0.3	-0.2	0.2	3869	-0.6
Cc1nnc(C)c2c(C)n(C(C)c3ccccc3)c(C)c12 (stereo unspecified)	1.0	-22.5	x	3434	-3.6
COc1ccc2c3c(n(C)c2c1)[C@@H](CO)N(Cc1ccncc1)CC31CCN(C(=O)Nc2cccc(F)c2)CC1	x	x	-4.2	x	x
COC(=O)C1C(=O)/C(=C(/C)N2CCCC2)C(=O)CC1(C)C (stereo unspecified)	u	-1.3	x	23073*	-0.1
COc1ccc2c(c1)CCc1c(C(=O)N3CCOCC3)noc1-2	12.2	15.7	3.6	18054*	-18.3
COCC(=O)Nc1ccc2c(c1)[C@@H]1C[C@@H](CC(=O)N(C)C)O[C@@H](CO)[C@@H]1O2	x	x	0.1	x	x
O=C(NCc1ccc(Cl)cc1Cl)c1ccccn1	-3.0	-2.7	0.4	24310*	-0.3
O=C1CN(Cc2ccccc2)C[C@H]2[C@H](c3ccc(Br)cc3)[C@@H](CO)N12	x	x	-0.2	x	x
Cc1ccc(NC(=S)NC(=O)CC2CC(C)(C)OC2=O)cc1 (stereo unspecified)	0.2	-2.0	-1.1	2454	-1.1
CCn1c(SCc2nc3ccccc3[nH]2)nnc1-c1cnccn1	0.6	7.6	x	10460	0.3
